Laboratory results: publication PMC12136788
Positions count from the first letter of the chain named. In all, about 24,000 sequences were measured (“enrichment r”: median about 0.99, highest 2% from about 3.7 on). What follows is part of a selection rich in the highest values, with near analogues and random picks from the rest.

T1: UNK ZnF1-3 (human, UniProt Q9C0B0 31-174)
T1 sequence: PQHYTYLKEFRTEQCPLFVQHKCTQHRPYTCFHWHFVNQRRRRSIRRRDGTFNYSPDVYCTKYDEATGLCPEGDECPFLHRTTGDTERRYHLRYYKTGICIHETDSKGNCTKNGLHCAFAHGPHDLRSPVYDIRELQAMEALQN

B1: chr7:54823571:54823572:-_ENSG00000132432_ENST00000352861|hu_mus|hu_hu_hu_mus_False|98_98 (ssRNA)
RNA: GGGAGUUCUACAGUCCGACGAUCUCCCAUGAUAGCAAAUCCUAUUGCUGUAGCCAUGGCAAUCUUCUGGAAUUCUUUUCUGUCGGGUUUGGUGCAUCUUUUAACCAGCCGAAUUGAGUCCUUUACAAACUGCCGGCUGGGCUCCAACAGAGGAUUGAGCAUCA
B2: 80410323_80421071_410_CDS_ENSMUSG00000027002_ENSMUST00000028386|mouse|control|control (ssRNA)
RNA: GGGAGUUCUACAGUCCGACGAUCCACAGCAGAUUCCAGGUUUUUGUCAAUAAGGUAGGAGGGUUUAGCCUUGGGGUCGCCACAUGCCUUCUUGAUGUUGUAGAGGCGCGUGAGCAUGCCGACGCCCCGGUCGUUGAGGAUGGUCAACAGAGGAUUGAGCAUCA
B3: chr3:94910677:94910678:-_ENSMUSG00000028126_ENSMUST00000107236|mus_mus|motif|central (ssRNA)
RNA: GGGAGUUCUACAGUCCGACGAUCACUUGAGCCGGGCCCCGGGAGUCCCGCGUCUCGGAUAGAACAAACCUAAAGGAAAACCGGGGCACCUGAGGUGCCCCCAAAAGCGAAUGCCCCCCCUCCCUCACCUCCCCAGCCACUGCCCAACAGAGGAUUGAGCAUCA
B4: chr7:149838072:149838073:-_ENSMUSG00000048583_ENSMUST00000000033|mus_mus|motif|central (ssRNA)
RNA: GGGAGUUCUACAGUCCGACGAUCGAUCACUGCUCCCGUUAUGUAGGGAAUGGGUACAAUUGAUUAUGAGCGCAUAAAAAGCGGAGGAGGGAUUAAAAAAAAAAGGAAAAAACCGGCCCCAGAAAUAAAAAGAGGGGAAUAGAUCAACAGAGGAUUGAGCAUCA
B5: chr2:25961539:25961540:-_ENSG00000143970_ENST00000336112|hu_mus|FALSE|FALSE (ssRNA)
RNA: GGGAGUUCUACAGUCCGACGAUCGAGUAAUGGAAAGCCUGCUCAUAACAAACCAUUUAACCCAAGAGCUCAUGAAACUUUAAGAGGAGGAAAGCAGCAUAGAGCAAUCAGAAUGGUAACUGAAGGGACCGUUCUAUGUAGGACCAACAGAGGAUUGAGCAUCA
B6: chr7:149838072:149838073:-_ENSMUSG00000048583_ENSMUST00000000033|mus_mus|FALSE|FALSE (ssRNA)
RNA: B4 RNA with G82U, G83A
B7: chr7:75932113:75932114:+_ENSG00000106211_ENST00000248553|hu_hu|hu_hu_hu_mus_False|8_88 (ssRNA)
RNA: GGGAGUUCUACAGUCCGACGAUCCUGCGACCACUCAUCGGGCAACCGGGGCAGCCCGAAAGCUUGAUCGAAGAGGCGGCUGUGUGCAGGGUACCAGUCCCGGAAUGGUUCCCAGCUCGGGCUCCGCAGCGAGAAGGAGGGCACCAACAGAGGAUUGAGCAUCA
B8: chr2:47388980:47388981:-_ENSG00000143933_ENST00000272298|hu_mus|hu_hu_hu_mus_True|8_68 (ssRNA)
RNA: GGGAGUUCUACAGUCCGACGAUCUUCAUCUGUUAACUUCUCGCCAAGGUUUGUCAUCACAUGGCGAAGUUCUGCAGCACUAAUAUAGCCAUUGCCAUCCUUAUCAAACACACGGAAUGCUUCUCUAAUUUCUUCUUCACUGUCCAACAGAGGAUUGAGCAUCA
B9: 160109231_160113639_413_CDS_ENSG00000112096_ENST00000546260|human|control|control (ssRNA)
RNA: GGGAGUUCUACAGUCCGACGAUCAACUUCAGUGCAGGCUGAAGAGCUAUCUGGGCUGUAACAUCUCCUGGAAAACUCGGAACCGGUACAAAUACGAAGCGAGUUCUCCUCCACGGAGAGGCCCGUCCGUAUGGGGCCUGGCUCCAACAGAGGAUUGAGCAUCA
B10: chr4:144460044:144460045:+_ENSG00000153147_ENST00000283131|hu_mus|hu_hu_hu_mus_False|28_78 (ssRNA)
RNA: GGGAGUUCUACAGUCCGACGAUCACGGUCCAUAGCCUGAAGAUCAACUUGCGGAUUCCAAUCAGAAUCAUAUAAAAUGACUACAUCAGCAGUUGCAAGAUUGAUGCCAAGACCACCAGCACGUGUGCUUAGCAUAAAUACAAACAACAGAGGAUUGAGCAUCA
B11: chr6:41756983:41756984:+_ENSG00000214736_ENST00000398881|hu_mus|FALSE|FALSE (ssRNA)
RNA: GGGAGUUCUACAGUCCGACGAUCAUCAAUGUCACUCAAGUUCCUGGCCAGCCAGACUCCCGCAGCAAAGAGUCCCAAAUUGAGGAUCAAGUUCCUCCGGAAGUCGUUUCGAUCGGUGGCGAAGCGGAAGACACCGCGGAGCCACAACAGAGGAUUGAGCAUCA
B12: 40918001_40923414_123_3pUTR_ENSMUSG00000028423_ENSMUST00000098143|mouse|control|control (ssRNA)
RNA: GGGAGUUCUACAGUCCGACGAUCAGCAGCAUCUGUAUUGAAUUUAAAAGUGCCUGAGACCGGAGGCGCCUCCGCCAUCCCGUGCCGCAGCACCUCAAGCGAGCCCCGCCACCGAGCGAAGGCUGUCACCUGGUCACGUGUCCCCAACAGAGGAUUGAGCAUCA
B13: chr7:140404665:140404666:+_ENSG00000090266_ENST00000247866|hu_hu|hu_hu_hu_mus_False|1_28 (ssRNA)
RNA: GGGAGUUCUACAGUCCGACGAUCUGCUCCUACUCGUCCAGAGAGUUUACAGUGUCAGUCCUCGUCAUCAGGAGGGAUUCCCAGUUCUUCAUCUGUCCACUGUGAAGGAUCAGGAUAUGAAAAGUGACCCAGCACAGCUUCUGACAACAGAGGAUUGAGCAUCA
B14: chr1:32384726:32384727:-_ENSG00000184007_ENST00000602725|perfect_dup|FALSE|FALSE (ssRNA)
RNA: GGGAGUUCUACAGUCCGACGAUCAGGAGGAAAUCAAUAAAUCUUGAAAUGUUCCGCAGCAGAAAACAUUAAAAAGACCACUAAAAUGCCUAUUAUUGAUCACUAUUUUCUCUAUUCAACUUGCUUGUUCCUUAGGAAGCUUCUCAACAGAGGAUUGAGCAUCA
B15: 48821072_48822033_622_CDS_ENSG00000108848_ENST00000240304|human|control|control (ssRNA)
RNA: GGGAGUUCUACAGUCCGACGAUCUGCAGCAAAGCUUUCAAUUGUCGACGUUGUGGACCUUAGCAGUUCUCUCUCUUCUUUUAAUUGCUCAACUAAUUUCAUCAUCCCCUGGGCUUCUUCUACUUUUCCUUCAGACCCUAAUUCCAACAGAGGAUUGAGCAUCA
B16: 30503004_30509812_319_CDS_ENSG00000126858_ENST00000394692|human|control|control (ssRNA)
RNA: GGGAGUUCUACAGUCCGACGAUCCAGAUCAGAUUUGUUCCCAACCAAUAUUAAAGGCAGCCUGCUGUCUUUGUCUGUUCUUUCAUUUAUGAGAGGAAUCCAUCGACUUGUUACCUUAUCAAUAGAAUGCUUGUUGUUAACGGCCAACAGAGGAUUGAGCAUCA
B17: chr13:9170561:9170562:+_ENSMUSG00000033499_ENSMUST00000091829|mus_mus|FALSE|FALSE (ssRNA)
RNA: GGGAGUUCUACAGUCCGACGAUCCCAUCAGCCCCCAUCCAUCUGCUGGACACCCUACCAAUGCGCACUUGUAGACCAACUAUUAAAAAAAAAAAAAAAGGAAGUAGCAGAGUUCCCUUAAUUUAGAAAAACUCAUUAUAGCUUCAACAGAGGAUUGAGCAUCA
B18: chr7:108137184:108137185:-_ENSG00000135241_ENST00000257694|hu_mus|motif|central (ssRNA)
RNA: GGGAGUUCUACAGUCCGACGAUCUCGAUAGAGUUCCUCACAUUCAUCCAGCGGCAUGUGAAACAAUCCCAGCAUAAAUGCGGAUAUGGCCCCUGUGCUUACUCCACAGAUGUAAUCAAAAAGCUGAUGAAUCGGCUUCUGAGUCAACAGAGGAUUGAGCAUCA
B19: chr18:67805652:67805653:+_ENSMUSG00000024537_ENSMUST00000025418|mus_hu|FALSE|FALSE (ssRNA)
RNA: GGGAGUUCUACAGUCCGACGAUCAUACUUAAUAAAAAUGGAUCUUAACUGUAGAGCCACCAGCUUUCUUGAAGGCAAUGAAUACACUUCAGCAUUUAUGCUAAGUUCUGUUGAAUUUCCUUCUGUGGUCGCAUAUGGAUUGUUCAACAGAGGAUUGAGCAUCA
B20: chr13:9170561:9170562:+_ENSMUSG00000033499_ENSMUST00000091829|mus_mus|motif|central (ssRNA)
RNA: B17 RNA with U80G, A81G
B21: chr13:9170561:9170562:+_ENSMUSG00000033499_ENSMUST00000091829|mus_hu|FALSE|FALSE (ssRNA)
RNA: GGGAGUUCUACAGUCCGACGAUCCACUGGCCCUCAUUCAUCUGCGGGGACGUUCUAGAGAUAUGCACUUACAGACCAGUUACUUAAAAAAAAAAAAAAAAAGCAGAGUUCCCUUAAUUUAGAAAAACUCACUAUAUAUAGCUUCAACAGAGGAUUGAGCAUCA
B22: chr2:43450610:43450611:-_ENSG00000152518_ENST00000282388|hu_mus|FALSE|FALSE (ssRNA)
RNA: GGGAGUUCUACAGUCCGACGAUCGUUAAAUAGUUUUUCAUAUUGAGUUGUGGUGCAGUGGUGCGGAUCAACUCAGAACAACUAAAAAUGAAGCACUUAUUUCCCAACAACUAUGAACUGAGCUCUGCCCAUAGCUUCCAGAGACAACAGAGGAUUGAGCAUCA

The binders below were run against T1, UNK ZnF1-3 (assay: nsRBNS (natural sequence RNA bind-n-seq); RBNS binding buffer (assumed for nsRBNS): 25 mM Tris pH 7.5, 150 mM KCl, 3 mM MgCl2, 0.01% Triton X-100, 500 ug/ml BSA, 20 U/ml SUPERase-In, 4 C; UNK is unkempt and MSI1 is Musashi-1; names of the RNAs are library labels; protein concentration not given here; high values mean tight binding).

| Binder | binding signal [enrichment R] |
| --- | --- |
| B1 | 0.647 |
| B2 | 0.855 |
| B3 | 2 |
| B4 | 9.4 |
| B5 | 3.45 |
| B6 | 11 |
| B7 | 1.63 |
| B8 | 0.795 |
| B9 | 0.808 |
| B10 | 1.2 |
| B11 | 1.55 |
| B12 | 1.06 |
| B13 | 1.15 |
| B14 | 0.842 |
| B15 | 0.686 |
| B16 | 0.92 |
| B17 | 5.05 |
| B18 | 1.13 |
| B19 | 1.04 |
| B20 | 4.58 |
| B21 | 6.5 |
| B22 | 1.32 |
